# Measured values taken from PubChem BioAssay (NCATS).
# Values joined by “and” are separate entries in the source; they are usually repeats but may differ in a detail not shown here. Identical values can stand only once. Results filed as inconclusive are left out. Where a call stands in place of a potency, no number is given. Active and inactive are the calls of the source. Calls come from the whole dose curve; as a rule, active = well fitted cell-killing curve with a large enough effect; inconclusive = small, poorly fitted or top-dose-only effect, or effect the other way; inactive = no such curve, though single readings can be large or run the other way.
# Assay: qHTS of pediatric cancer cell lines to identify multiple opportunities for drug repurposing: Confirmatory screen for Saos-2 cells (AID 1347127); note: nearly all actives have a fitted effect of over 60% in size
# Details: Saos-2 osteosarcoma cell viability; series mostly up to 45.9 µM
# Text: Drug repurposing or repositioning has been offered as a strategy for drug development in oncology programs. This approach has special potential for childhood cancers and other rare or orphan diseases, where the expected return on new drug development has been a disincentive to pharmaceuticals.
# In this project we exploit the poly-pharmacology of drugs to discover new indications via phenotypic screening of a panel of 19 well-characterized cell lines derived from solid tumors seen in children and adolescents. The goal is to identify approved drugs with previously unrecognized anticancer properties that has the potential to reveal new mechanisms and biological processes involved in carcinogenesis or drug resistance. We employed a titration-based paradigm (quantitative high-throughput screening or qHTS), where all compounds were tested at multiple concentrations for their effect on cell viability. Concentration-response curves (CRCs) were derived directly from the primary screen, and both potency and efficacy values were used to identify compounds with robust bioactivity profiles. We screened the NIH Chemical Genomics Center (NCGC) Pharmaceutical Collection (NPC) and Mechanism Interrogation Plate (MIPE) small molecule collections of approved and investigational compounds against these cell lines; and measured metabolically active cells after 48 hours of compound treatment as a proxy for cell viability.
# Assay Submitter: Nathalia J. Martinez, National Center for Advancing Translational Sciences, National Institutes of Health, Rockville, MD, USA; email: natalia.martinez@nih.gov
# [1] Shen, M et al. Quantitative high-throughput phenotypic screening of pediatric cancer cell lines identifies multiple opportunities for drug repurposing. Oncotarget 2017 Dec 19;9(4):4758-4772. PMID 29435139.
# The cells were obtained from University of North Carolina (UNC), Pediatric Preclinical Testing Program (PPT), and Coriell Institute (CI).
# qHTS cell viability assay:
# Cells were assayed in growth media at a density of 500-1,000 cells/well. Five microliters of cells were dispensed into 1,536-well, white, solid-bottom, TC-treated plates (Greiner Bio One) using a multidrop dispenser and incubated at 37 degrees C, 5% CO2, under a humidified atmosphere for 5 hours. Twenty-three nanoliters of compounds and controls (neutral control DMSO or positive control bortezomib at final concentration of 2.3 µM) were subsequently transferred by Kalypsys pintool. For primary screens, the MIPE collection was tested at 11-point dilutions (final concentrations range from 0.78 nM to 46 µM) and the NPC collection at 8-point dilutions (final concentrations range from 0.59 nM to 46 µM). Compounds tested in follow-up screens were assayed at 11-point dilutions. Cells were incubated for 48 hours, followed by addition of 3 µL of CellTiter-Glo (Promega). After a 15 min incubation at room temperature, samples were analyzed for luminescence intensity using a ViewLux High-throughput CCD imager equipped with clear filters.
# Potency is the fitted concentration of half-maximal effect.
row,Structure (SMILES),Potency
1,CC(C)(C)C(=O)OCOP(=O)(COCCn1cnc2c(N)ncnc21)OCOC(=O)C(C)(C)C,14.7 µM (active)
2,CNC(=O)c1cc(Oc2ccc(NC(=O)Nc3ccc(Cl)c(C(F)(F)F)c3)cc2)ccn1,inactive
3,CCOC(=O)c1ccc(C#Cc2ccc3c(c2)C(C)(C)CCS3)nc1,inactive
4,Cn1nnc2c(C(N)=O)ncn2c1=O,inactive
5,Nc1nc(F)nc2c1ncn2[C@@H]1O[C@H](CO)[C@@H](O)[C@@H]1O,928 nM (active) and 1.17 µM (active)
6,COC(=O)Nc1nc2ccc(S(=O)c3ccccc3)cc2[nH]1 (stereo not given),1.47 µM (active)
7,Nc1nc(=S)c2[nH]cnc2[nH]1,7.37 µM (active) and 2.93 µM (active)
8,COC(=O)Nc1nc2ccc(Sc3ccccc3)cc2[nH]1,1.31 µM (active)
9,CNS(=O)(=O)CCc1ccc2[nH]cc(C3CCN(C)CC3)c2c1,inactive
10,CC(C)(C#N)c1cc(Cn2cncn2)cc(C(C)(C)C#N)c1,inactive
11,COc1nc(N)nc2c1ncn2[C@@H]1O[C@H](CO)[C@@H](O)[C@@H]1O,inactive
12,C[C@@H](CN1CC(=O)NC(=O)C1)N1CC(=O)NC(=O)C1,inactive
13,CN1CCCC(n2nc(Cc3ccc(Cl)cc3)c3ccccc3c2=O)CC1 (stereo not given),inactive
14,Cc1cccc(N(C)C(=S)Oc2ccc3ccccc3c2)c1,inactive
15,CNCC[C@H](Oc1cccc2ccccc12)c1cccs1,inactive
16,CCOC(=O)[C@H](CCc1ccccc1)N[C@H]1CS[C@H](c2cccs2)CN(CC(=O)O)C1=O,inactive
17,NC(=O)c1cccnc1,inactive
18,CN(C)c1ccc(C(=C2C=CC(=[N+](C)C)C=C2)c2ccc(N(C)C)cc2)cc1,1.31 µM (active)

row,Structure (SMILES),Potency
1,CCC(=O)O[C@]1(C(=O)CCl)[C@@H](C)C[C@H]2[C@@H]3CCC4=CC(=O)C=C[C@]4(C)[C@@]3(F)[C@@H](O)C[C@@]21C,inactive
2,CC(C(=O)O)c1ccc2c(c1)CC(=O)c1ccccc1S2 (stereo not given),inactive
3,C[C@@H]1C[C@H]2[C@@H]3CCC4=CC(=O)C=C[C@]4(C)[C@@]3(Cl)[C@@H](O)C[C@]2(C)[C@@]1(OC(=O)c1ccco1)C(=O)CCl,4.14 µM (active)
4,S=P(N1CC1)(N1CC1)N1CC1,inactive
5,CC1CC2C3CCC4=CC(=O)C=C[C@]4(C)[C@@]3(F)[C@@H](O)C[C@]2(C)[C@@]1(O)C(=O)CO (stereo not given in full),inactive
6,CCc1c2c(nc3ccc(OC(=O)N4CCC(N5CCCCC5)CC4)cc13)-c1cc3c(c(=O)n1C2)COC(=O)[C@]3(O)CC,1.85 µM (active)
7,CCCCOc1ccc(CC(=O)NO)cc1,inactive
8,Nc1nc(N)c2nc(CNc3ccc(C(=O)NC(CCC(=O)O)C(=O)O)cc3)cnc2n1 (stereo not given),inactive
9,CNNCc1ccc(C(=O)NC(C)C)cc1,inactive
10,COc1ccc(C(=O)CC(=O)c2ccc(C(C)(C)C)cc2)cc1,inactive
11,COc1cc2c(Nc3ccc(Br)cc3F)ncnc2cc1OCC1CCN(C)CC1,inactive
12,COc1cc(NCc2ccc3nc(N)nc(N)c3c2C)cc(OC)c1OC,10.4 µM (active)
13,CCC(=O)O[C@]1(C(=O)SCF)[C@H](C)C[C@H]2[C@@H]3C[C@H](F)C4=CC(=O)C=C[C@]4(C)[C@@]3(F)[C@@H](O)C[C@@]21C,inactive
14,CC(C)NCC(O)c1ccc(NS(C)(=O)=O)cc1 (stereo not given),inactive
15,CC(C)C[C@H](NC(=O)[C@H](CCc1ccccc1)NC(=O)CN1CCOCC1)C(=O)N[C@@H](Cc1ccccc1)C(=O)N[C@@H](CC(C)C)C(=O)[C@@]1(C)CO1,0.117 µM (active)
16,COc1cc([C@@H]2c3cc4c(cc3[C@H](O)[C@H]3COC(=O)[C@H]23)OCO4)cc(OC)c1OC,0.0414 µM (active)
17,Nc1nc(N)nc(-c2cc(Cl)ccc2Cl)n1,inactive
